Most compounds without a hit are left out; they make up all but 11% or so of the library.
Pf growth 96h: inhibits malaria parasite growth, 96 h. P. falciparum luciferase reporter growth, 96 h. Potency, µM (highest dose often 28.7 µM), without a hit: at the top dose activity change, negative = inhibition, usual class: inhibitors. actives 6.9% (n = 320,000). AID 504834
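Readout is luminescence from an integrated firefly luciferase in P. falciparum. Red cells, 2% hematocrit and 0.05% parasitemia final, were cultured with compound through two parasite generations (96 hours) at 37 C, 5% CO2.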
AMA1-RON2 inh: inhibitors of Plasmodium falciparum AMA1-RON2 interaction; AlphaScreen AMA1-biotinylated RON2 peptide binding; Potency, µM (top dose mostly 58.2 µM), for inactives: at the highest dose activity change, negative = inhibition, most hits filed as inhibitors; AID 720542; actives 0.2% (n = 360,000);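 note: 0% = vehicle wells and -100% = peptide control; nearly all actives have a fitted effect of over 45% in size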
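AMA1 (3D7) with his tag at 25 nM final met compounds first, then biotinylated RON2 peptide at 25 nM; detection used donor plus acceptor beads, 10 µg/mL apiece, read by AlphaScreen after 30 min at room temperature.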
HCV inh: inhibitors of hepatitis C virus infection | Huh7.5.1 HCVcc-Cre infection, luciferase reporter, 44 h | actives 3.4% (n = 340,000) | Potency, µM (highest dose often 41.8 µM), for the others: at the top dose activity change, negative = inhibition, hits mostly inhibitors
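Compounds are dispensed onto cells plated 4 h earlier at 1,000 per well, with HCVcc-Cre virus (about 0.5 moi) added next. Following 44 h of culture, luminescent signal is measured for 15 sec after 15 min with substrate at room temperature.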
Pf growth 48h: inhibits P. falciparum growth in the first generation, 48 h; P. falciparum luciferase growth in erythrocytes, 48 h; Potency, µM (titrated, usually from 28.7 µM), without a hit: at the top dose activity change, negative = inhibition, usual class: inhibitors; actives 5.9% (n = 310,000)
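Here the parasites carry a stable luciferase gene and grow inside erythrocytes in Albumax-based RPMI medium with compound for one erythrocytic cycle. Activity is scored as loss of luminescent signal.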
* marks the source's active call; other numbers are inactive results; u = inconclusive; x = no result given; [ ] = dose if it differs, or a comment. Calls come from the whole dose curve; as a rule, active = well fitted curve in the direction sought with a large enough effect; inconclusive = small, poorly fitted or top-dose-only effect, or another doubt; inactive = no such curve, though single readings can be large; an effect the other way counts as inactive or inconclusive. Unless noted, % is set by controls: 0 for no effect and ±100 for the full control effect; potency is the fitted concentration of half-maximal effect.

SMILES | Pf growth 96h | AMA1-RON2 inh | HCV inh | Pf growth 48h
COc1ccc2cc1Oc1ccc(cc1)C[C@H]1c3cc(c(OC)cc3CCN1C)Oc1c(OC)c(OC)cc3c1[C@@H](C2)N(C)CC3 | 1.5µM* | -29% | u | 2.3µM*
COc1ccc(CC(NC(C)=O)C(=O)NC2CCN(S(=O)(=O)c3ccccc3)CC2)cc1OC (stereo not drawn) | 5.2µM* | 8% | 5% | 1%
COCCCN(C(=O)c1ccccc1)c1nc(-c2ccc(OC)cc2)cs1 | u | 0% | 13µM* | u
Cc1[nH][nH]c(=O)c1C=NCc1ccc(Cl)cc1 | -15% | 2% | 8% | -20%
Cc1cc2oc(C(=O)Nc3ccc(S(=O)(=O)N4CCCC(C)C4)cc3)cc(=O)c2cc1Cl (stereo not drawn) | u | 15%[11.6 µM] | 1% | 13µM*
CCOc1ccc(C(=O)O[C@H]2[C@H](Cc3ccccc3)NS(=O)(=O)[C@H]3C[C@@H]4C=C[C@]23O4)cc1 | 4.7µM* | 21% | u | 2.1µM*
CCC(C(=O)Nc1ccc(S(=O)(=O)N2CCN(C)CC2)cc1)c1ccccc1 (stereo not drawn) | x | -12% | x | x
Clc1ccccc1-c1nnc2sc(-c3ccncc3)nn12 | 2% | 2% | -10% | x
COc1cc([N+](=O)[O-])cc(/C=N/NC(=O)c2ccc(C)nc2)c1O | u | -27% | u | 33%
Fc1ccc(CNc2ncccn2)cc1 | -21% | 2% | 10% | 18%
O=C(NCc1cccs1)C1CCN(c2ccc(S(=O)(=O)N3CCOCC3)cc2Cl)CC1 | u | -8% | 11% | 4.7µM*
CCOc1ccc2nc(C)cc(Nc3ccc(N4CCOCC4)cc3)c2c1 | 2.6µM* | x | 1%[0.335 µM] | 2.1µM*
O=c1[nH]cnc2scc(-c3ccccc3)c12 | -20% | -3% | 8% | 2.6µM*
O=C(C(=O)N1CC=C(c2ccccc2)CC1)c1c[nH]c2ccccc12 | 45% | -9%[2.32 µM] | 0% | 10%
COc1ccc(C(=O)OCC2CC(c3ccccc3)=NO2)cc1OC (stereo not drawn) | 57%[5.75 µM] | -3% | u | 11%
COC(=O)CC(c1ccc(C#N)cc1)n1c(C)ccc1C (stereo not drawn) | 13µM* | -4% | 0% | 9.3µM*
COc1cc(C(C)=O)ccc1OCC(=O)Nc1ccc(C)c(S(=O)(=O)N2CCCCCC2)c1 | u | -1% | 4µM* | u
COc1cc(C)ccc1OCC(=O)NC1CCCCCC1 | 86% | 4% | -2% | 52%
O=C(NC1CCCCC1)C(c1cccnc1)N(C(=O)CCl)c1ccccc1Cl (stereo not drawn) | 38% | -21% | 3.2µM* | u
CN(c1ccccc1)S(=O)(=O)c1cccc(NC(=O)COc2ccccc2)c1 | u | -3% | 10µM* | u
CCN1CCn2c3c(c4cccc(C)c42)CCCC31 (stereo not drawn) | 6% | -30% | -23% | u
CCC(=O)C1CCCN(C(=O)CCc2nnc(-c3ccc(C(C)=O)s3)o2)C1 (stereo not drawn) | 57% | 6% | 1% | 11%
COC(=O)c1cn(NC(=O)Cc2ccccc2Br)c(=O)c2ccccc12 | 11% | -18% | -6% | 14%
CC(CC(=O)Nc1ccc(F)cc1)S(=O)(=O)c1ccc2c(c1)NC(=O)CO2 (stereo not drawn) | u | -7% | -4% | 2%
O=C(CCc1ccccc1)Nc1cc(Cl)ccc1O | u | -4% | u | 10µM*
SMILES | Pf growth 96h | AMA1-RON2 inh | HCV inh | Pf growth 48h
CC1Cc2ccccc2N1C(=O)CN1CCN(Cc2ccccc2)CC1 (stereo not drawn) | 29% | u | -13% | 4%[0.00184 µM]
CCn1c(COc2cccc(C)c2C)nnc1SCC(=O)N1CCN(c2ccc(OC)cc2)CC1 | 9.3µM* | -4% | u | u
O=C(NC(=S)NNS(=O)(=O)c1ccccc1)c1ccc([N+](=O)[O-])cc1 | u | 85% | 3% | -9%
S=C(NCc1ccccc1)NN1CCOCC1 | 0% | -1% | 20% | 1%
CCCn1nc(C(=O)Nc2nc3ccccc3[nH]2)c2ccccc2c1=O | u | 41% | u | 15µM*
CCN1CCN(c2cc3c(cc2F)c(=O)c(C(=O)O)cn3C2CC2)CC1 | 8.3µM* | -1% | -10%[8.37 µM] | u
COC(=O)/C=C/C(=O)N1CCN(c2ccccc2C)CC1 | 7.4µM* | -12% | -1% | -17%
COc1ccc(CCN(C)Cc2ccc(C(=O)Nc3ccccc3)cc2)cc1OC | u | 0% | 10µM* | u
CCN(C(=O)CSc1cc(C)c2cccc(C)c2n1)C1CCS(=O)(=O)C1 (stereo not drawn) | -25% | 4% | u | 0%
CCOC(=O)c1cc2sc(C)cc2n1CC(=O)Nc1ccc2c(c1)OCCO2 | 0.74µM* | 10% | u | -9%
COc1ccc(NC(=O)CSc2nnc(-c3ccco3)n2C)cc1 | 6.6µM* | -1% | 5% | -19%
CCOc1ccc(C(=O)Nc2ccccc2N2CCN(C(=O)c3ccccc3)CC2)cc1[N+](=O)[O-] | 1.7µM* | 3% | u | 1.3µM*
COc1cccc(OCCn2c(C)c(/C=N/n3cnnc3)c3ccccc32)c1 | u | 8% | u | -18%
Cc1cc(C)nc(NC(N)=NC2CCCCC2)n1 | -7% | 2% | u | u
COc1ccc(NS(=O)(=O)c2ccc(NC(=S)NC(=O)/C=C/c3ccccc3)cc2)nn1 | -34% | 59% | 3% | -5%
CCOc1ccc(-n2c(SCc3cc(=O)oc4cc(C)ccc34)nnc2-c2cccnc2)cc1 | u | 5% | u | u
Cc1cc(NC(=O)c2ccc3c(c2)OCCO3)ccc1NC(=O)c1cc2ccccc2o1 | u | -2% | 11µM* | 21%
Cc1cc(=O)[nH]c2c(C)cc(S(=O)(=O)N3CCOCC3)cc12 | x | 8% | 0% | x
Cc1cc(N2C(=O)CCC2=O)n(-c2ccccc2)n1 | 10µM* | 12% | -10% | 4%
CCN1C(=O)[C@H]2[C@@H](c3ccc(-c4ccc5c(c4)OCO5)c(OC)c3)N[C@@](C)(C(=O)OC)[C@H]2C1=O | x | 1% | 3.2µM* | x
COc1ccc(O)c(-c2cc(C(F)(F)C(F)F)nc(-c3ccccc3)n2)c1 | 2.9µM* | -7% | u | 13µM*
O=C1CC(C(=O)Nc2ccc(Cl)cc2[N+](=O)[O-])C2(CCCCC2)O1 (stereo not drawn) | 5% | -5% | -6% | -2%
CCN(Cc1ccccc1)S(=O)(=O)c1ccc(C(=O)N(CCCN(C)C)c2nc3c(C)c(C)ccc3s2)cc1 | u | u | 13µM* | u
CCC(C)Sc1ccc([C@H]2N[C@@](C)(C(=O)OC)[C@H]3C(=O)N(C)C(=O)[C@@H]23)cc1 (stereo partly drawn) | x | -1% | u | x
CC1=C(C(=O)O)N2C(=O)C(NC(=O)c3ccc(F)cc3)C2SC1 (stereo not drawn) | 3% | 27% | 13% | 11%

High-throughput results (PubChem BioAssay)
